Holding throughout (assay): protein-binding microarray (PBM); PBM: ~300 nM protein, 6 mM HEPES pH 7.8, 80 mM KCl, 0.5 mM EDTA, 0.5 mM EGTA, 6% glycerol, 35 ng/ul poly-dIdC, 1% milk, 1 h, room temperature; Ap Aiptasia and Nv Nematostella (sea anemones) / Co Capsaspora / Aq Amphimedon (sponge) / Dm Drosophila / Hu human; RHD is the Rel homology domain; high values mean tight binding
Common to all, as to settings: dsDNA, one strand shown

The target of one assay is T1, GST-Ap-NF-kB RHD (Exaiptasia pallida (Aiptasia), UniProt A0A913YAJ5 2-422).
T1 sequence: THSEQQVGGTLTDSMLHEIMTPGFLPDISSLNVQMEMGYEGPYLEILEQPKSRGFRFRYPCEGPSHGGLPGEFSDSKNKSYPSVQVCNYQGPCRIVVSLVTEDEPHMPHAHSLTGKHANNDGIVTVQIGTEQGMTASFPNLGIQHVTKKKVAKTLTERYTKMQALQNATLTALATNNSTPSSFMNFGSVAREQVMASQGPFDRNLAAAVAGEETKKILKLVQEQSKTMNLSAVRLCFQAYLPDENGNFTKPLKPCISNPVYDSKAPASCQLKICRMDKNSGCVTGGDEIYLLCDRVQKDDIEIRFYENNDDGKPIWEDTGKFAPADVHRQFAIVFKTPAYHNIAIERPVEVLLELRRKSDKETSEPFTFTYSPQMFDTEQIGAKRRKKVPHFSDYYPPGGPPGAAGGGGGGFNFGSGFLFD

In assay [1] the target is T2, GST-Nv-NF-kB (Cys allele) (Nematostella vectensis, UniProt E5G601 2-411).
T2 sequence: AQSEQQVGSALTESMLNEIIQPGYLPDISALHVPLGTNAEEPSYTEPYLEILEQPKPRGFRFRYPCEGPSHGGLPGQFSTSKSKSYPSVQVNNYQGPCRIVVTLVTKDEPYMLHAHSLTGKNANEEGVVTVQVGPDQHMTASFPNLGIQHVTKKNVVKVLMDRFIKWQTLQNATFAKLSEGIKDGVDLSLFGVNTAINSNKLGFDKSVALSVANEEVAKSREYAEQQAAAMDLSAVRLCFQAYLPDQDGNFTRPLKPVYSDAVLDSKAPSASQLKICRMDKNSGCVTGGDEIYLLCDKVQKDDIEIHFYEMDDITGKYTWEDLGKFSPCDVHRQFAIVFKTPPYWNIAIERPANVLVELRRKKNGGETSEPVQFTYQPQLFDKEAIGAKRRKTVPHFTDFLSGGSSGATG

Assay [2] addresses T3, GST-Nv-NF-kB (Ser allele) (Nematostella vectensis, UniProt A7UNT2 2-411).
T3 sequence: T2 sequence with Q21R, C66S, S207N, E215Q, V217A, E225K, A268E, D399E

For a further assay, the target named is T4, GST-Co-NF-kB (Capsaspora owczarzaki, UniProt F1ARL5 200-546).
T4 sequence: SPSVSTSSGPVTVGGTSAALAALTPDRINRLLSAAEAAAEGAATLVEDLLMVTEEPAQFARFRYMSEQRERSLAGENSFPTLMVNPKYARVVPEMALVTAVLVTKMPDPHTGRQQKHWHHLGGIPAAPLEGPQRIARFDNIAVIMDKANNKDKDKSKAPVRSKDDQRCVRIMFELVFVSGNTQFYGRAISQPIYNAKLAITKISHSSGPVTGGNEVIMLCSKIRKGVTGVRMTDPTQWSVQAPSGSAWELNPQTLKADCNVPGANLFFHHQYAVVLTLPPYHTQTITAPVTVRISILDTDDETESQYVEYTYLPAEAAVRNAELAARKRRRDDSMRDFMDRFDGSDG

The next assay addresses T5, GST-Dm-Relish (Drosophila melanogaster, UniProt Q94527 99-473).
T5 sequence: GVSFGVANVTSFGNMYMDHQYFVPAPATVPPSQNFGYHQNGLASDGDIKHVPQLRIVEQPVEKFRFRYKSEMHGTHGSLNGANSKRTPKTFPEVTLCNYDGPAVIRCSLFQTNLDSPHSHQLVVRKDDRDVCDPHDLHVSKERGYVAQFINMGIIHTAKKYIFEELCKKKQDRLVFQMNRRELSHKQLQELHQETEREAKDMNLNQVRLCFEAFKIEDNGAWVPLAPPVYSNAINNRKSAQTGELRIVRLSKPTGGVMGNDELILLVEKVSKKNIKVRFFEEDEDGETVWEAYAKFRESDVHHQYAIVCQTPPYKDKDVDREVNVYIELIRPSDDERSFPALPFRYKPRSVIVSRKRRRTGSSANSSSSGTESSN

A further assay concerns the target T6, GST-Aq-NF-kB (Amphimedon queenslandica, UniProt A9Y5G7 2-389).
T6 sequence: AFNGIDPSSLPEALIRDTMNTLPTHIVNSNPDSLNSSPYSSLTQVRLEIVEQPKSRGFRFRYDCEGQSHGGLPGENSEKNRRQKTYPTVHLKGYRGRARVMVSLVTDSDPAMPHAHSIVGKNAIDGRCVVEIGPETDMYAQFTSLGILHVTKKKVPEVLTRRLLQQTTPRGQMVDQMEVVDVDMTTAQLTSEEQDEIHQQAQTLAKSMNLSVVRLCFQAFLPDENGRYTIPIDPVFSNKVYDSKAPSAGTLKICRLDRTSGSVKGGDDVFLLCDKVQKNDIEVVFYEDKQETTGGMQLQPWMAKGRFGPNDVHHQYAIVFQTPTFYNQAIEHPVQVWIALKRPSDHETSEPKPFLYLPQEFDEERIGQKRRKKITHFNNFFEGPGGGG

In the next assay the target is GST-Hu-p50 (Homo sapiens, UniProt P19838 7-356).

Numbering of substitutions follows the chain as printed.

Sequence of GST-Hu-p50 (P19838 7-356): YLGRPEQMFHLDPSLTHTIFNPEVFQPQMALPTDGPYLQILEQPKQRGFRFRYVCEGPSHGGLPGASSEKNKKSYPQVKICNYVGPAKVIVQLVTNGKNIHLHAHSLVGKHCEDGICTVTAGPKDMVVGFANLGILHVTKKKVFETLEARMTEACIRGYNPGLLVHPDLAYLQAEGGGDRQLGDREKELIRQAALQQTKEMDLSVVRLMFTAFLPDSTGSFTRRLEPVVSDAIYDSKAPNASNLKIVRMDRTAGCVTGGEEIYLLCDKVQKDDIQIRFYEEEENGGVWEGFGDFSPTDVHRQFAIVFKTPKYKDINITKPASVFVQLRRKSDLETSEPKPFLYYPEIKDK

Take “CCGATTAACATCAGGGGAGTTCATGATGTTAATCGGGTCTTGATTCGCTTGACGCTGCTG”: the binding signal amounted to 5.95 z-score with GST-Ap-NF-kB RHD; 4.23 z-score in assay [1]; 4.73 z-score in assay [2]; 3.54 z-score in the assay with GST-Co-NF-kB; 3.15 z-score with GST-Dm-Relish; 3.96 z-score with GST-Aq-NF-kB. In addition, in the assay with GST-Hu-p50, the binding signal was found to be 4.11 z-score.

As to “CCGATTAACATCAGAAAAGTCCCTGATGTTAATCGGGTCTTGATTCGCTTGACGCTGCTG”, the binding signal turned out to be 7.92 z-score with GST-Ap-NF-kB RHD; 10.1 z-score in assay [1]; 9.94 z-score in assay [2]; 1.28 z-score in the assay with GST-Co-NF-kB; 8.36 z-score with GST-Dm-Relish; 8.15 z-score with GST-Aq-NF-kB. This sequence showed a binding signal with GST-Hu-p50 of 6.91 z-score.

For the sequence “CCGATTAACATCACGGGAAAATCTGATGTTAATCGGGTCTTGATTCGCTTGACGCTGCTG”, the binding signal in the assay with GST-Ap-NF-kB RHD was determined as 3.98 z-score; in assay [1] it was 5.79 z-score; in assay [2] it was 6.4 z-score; in the assay with GST-Co-NF-kB it was 5.43 z-score; with GST-Dm-Relish, 2.07 z-score; with GST-Aq-NF-kB, 5.16 z-score. Also, in the assay with GST-Hu-p50, the binding signal was found to be 3.87 z-score.

In the case of “CCGATTAACATCACATTTCCCCCTGATGTTAATCGGGTCTTGATTCGCTTGACGCTGCTG”, the binding signal with GST-Ap-NF-kB RHD is 6.84 z-score; in assay [1], 6.99 z-score; in assay [2], 10.2 z-score; with GST-Co-NF-kB, 9.84 z-score; with GST-Dm-Relish it was 4.03 z-score; with GST-Aq-NF-kB, 5.23 z-score. Further, in the assay with GST-Hu-p50, the binding signal is 6.55 z-score.

As for “CCGATTAACATCAAAAAACCCCTTGATGTTAATCGGGTCTTGATTCGCTTGACGCTGCTG”, the binding signal stood at 8.1 z-score in the assay with GST-Ap-NF-kB RHD; 8.78 z-score in assay [1]; 7.86 z-score in assay [2]; 2.05 z-score with GST-Co-NF-kB; 8.96 z-score with GST-Dm-Relish; 8 z-score with GST-Aq-NF-kB. This sequence registered a binding signal with GST-Hu-p50 of 7.64 z-score.

Regarding “CCGATTAACATCAAACTTTCCCCTGATGTTAATCGGGTCTTGATTCGCTTGACGCTGCTG”, the binding signal with GST-Ap-NF-kB RHD was 7.27 z-score; in assay [1], 8.67 z-score; in assay [2], 9.66 z-score; in the assay with GST-Co-NF-kB it was 8.89 z-score; with GST-Dm-Relish, 4.44 z-score; with GST-Aq-NF-kB, 7.57 z-score. In the assay with GST-Hu-p50, this sequence returned a binding signal of 6.2 z-score.

As for “CCGATTAACATCAGGAAATTCCCTGATGTTAATCGGGTCTTGATTCGCTTGACGCTGCTG”, the binding signal amounted to 6.31 z-score in the assay with GST-Ap-NF-kB RHD; 9.9 z-score in assay [1]; 8.03 z-score in assay [2]; 4.13 z-score in the assay with GST-Co-NF-kB; 6.79 z-score with GST-Dm-Relish; 9.8 z-score with GST-Aq-NF-kB. In the assay with GST-Hu-p50, this sequence had a binding signal of 6.16 z-score.

With “CCGATTAACATCAAACTCCCCCCTGATGTTAATCGGGTCTTGATTCGCTTGACGCTGCTG”, the binding signal with GST-Ap-NF-kB RHD stood at 7.58 z-score; in assay [1] it was 6.49 z-score; in assay [2], 6.75 z-score; in the assay with GST-Co-NF-kB, 7.67 z-score; with GST-Dm-Relish, 7.11 z-score; in the assay with GST-Aq-NF-kB, 6.54 z-score. Moreover, the binding signal with GST-Hu-p50 amounted to 6.75 z-score.

As to “CCGATTAACATCAGATTTACCCCTGATGTTAATCGGGTCTTGATTCGCTTGACGCTGCTG”, the binding signal was determined as 3.07 z-score in the assay with GST-Ap-NF-kB RHD; 2.72 z-score in assay [1]; 3.18 z-score in assay [2]; 6.39 z-score in the assay with GST-Co-NF-kB; 2.13 z-score with GST-Dm-Relish; 3.62 z-score in the assay with GST-Aq-NF-kB. Besides, the binding signal with GST-Hu-p50 came to 3.46 z-score.

For “CCGATTAACATCAGGGGAATTAATGATGTTAATCGGGTCTTGATTCGCTTGACGCTGCTG”, the binding signal with GST-Ap-NF-kB RHD was found to be 6.97 z-score; in assay [1], 9.44 z-score; in assay [2] it was 10.2 z-score; with GST-Co-NF-kB, 7.92 z-score; with GST-Dm-Relish it was 7.21 z-score; in the assay with GST-Aq-NF-kB, 6.31 z-score. The same sequence yielded a binding signal with GST-Hu-p50 of 6.52 z-score.

As to “CCGATTAACATCACGGTATTCCCTGATGTTAATCGGGTCTTGATTCGCTTGACGCTGCTG”, the binding signal was determined as 4.35 z-score with GST-Ap-NF-kB RHD; 3.63 z-score in assay [1]; 3.91 z-score in assay [2]; 3.34 z-score with GST-Co-NF-kB; 6.53 z-score with GST-Dm-Relish; 6 z-score with GST-Aq-NF-kB. In addition, in the assay with GST-Hu-p50, the binding signal is 1.52 z-score.

For “CCGATTAACATCAGGAGTTCCCCTGATGTTAATCGGGTCTTGATTCGCTTGACGCTGCTG”, the binding signal in the assay with GST-Ap-NF-kB RHD was 8.41 z-score; in assay [1] it was 9.9 z-score; in assay [2], 7.6 z-score; in the assay with GST-Co-NF-kB, 5.41 z-score; in the assay with GST-Dm-Relish it was 9.69 z-score; with GST-Aq-NF-kB, 9.11 z-score. In the assay with GST-Hu-p50, this sequence had a binding signal of 6.51 z-score.

The values are drawn from article PMC5700166.
